In paper PMC7862700, “An all-to-all approach to the identification of sequence-specific readers for epigenetic DNA modifications on cytosine”:

Columns and labels:
Assay in all cases: DAPPL (digital affinity profiling via proximity ligation, sequencing); 10 mM Tris-HCl pH 7.5, 50 mM NaCl, 1 mM DTT, 4% glycerol, room temperature, 30 min; GST-TFs on glutathione beads, 16-mer random dsDNA library, 0.1% formaldehyde crosslink after washing; high values mean tight binding
Details in all cases: protein: recombinant; tags: N-terminal GST; dsDNA, one strand shown
[1] = target: T1, ERF (Homo sapiens, UniProt P50548 1-548)
T1 sequence: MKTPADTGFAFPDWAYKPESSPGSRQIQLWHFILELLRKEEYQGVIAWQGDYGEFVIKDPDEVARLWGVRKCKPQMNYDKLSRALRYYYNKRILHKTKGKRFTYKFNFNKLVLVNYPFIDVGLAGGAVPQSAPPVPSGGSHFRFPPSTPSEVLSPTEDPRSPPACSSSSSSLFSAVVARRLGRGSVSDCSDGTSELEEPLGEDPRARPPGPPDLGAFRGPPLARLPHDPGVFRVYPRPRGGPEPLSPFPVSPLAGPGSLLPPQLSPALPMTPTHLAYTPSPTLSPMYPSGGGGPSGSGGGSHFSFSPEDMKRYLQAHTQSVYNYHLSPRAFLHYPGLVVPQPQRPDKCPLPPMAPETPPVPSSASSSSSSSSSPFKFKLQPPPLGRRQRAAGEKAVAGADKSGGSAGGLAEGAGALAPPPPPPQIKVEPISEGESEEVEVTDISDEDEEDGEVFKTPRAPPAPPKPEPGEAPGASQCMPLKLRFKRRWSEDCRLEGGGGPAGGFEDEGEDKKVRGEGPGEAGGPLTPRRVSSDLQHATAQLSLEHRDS
Summary of the method: (§1)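 After expression in yeast as GST fusions, human transcription factors were bound to glutathione beads, DNA-barcoded and mixed with a tag-only sample. The pools were incubated with 200 nmole of a 16-mer random double-stranded DNA library in Tris/NaCl/DTT/glycerol buffer (30 min, room temperature), washed and crosslinked with 0.1% formaldehyde. Proximity ligation with BsaI/T4 ligase ran for 1 h at 37 °C, before PCR amplification and sequencing on an Illumina NextSeq500. Binding signal is a hexamer's read frequency for a factor divided by its frequency for the tag-only sample.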

[2] = target: T2, ETV3L (Homo sapiens, UniProt Q6ZN32 1-361)
T2 sequence: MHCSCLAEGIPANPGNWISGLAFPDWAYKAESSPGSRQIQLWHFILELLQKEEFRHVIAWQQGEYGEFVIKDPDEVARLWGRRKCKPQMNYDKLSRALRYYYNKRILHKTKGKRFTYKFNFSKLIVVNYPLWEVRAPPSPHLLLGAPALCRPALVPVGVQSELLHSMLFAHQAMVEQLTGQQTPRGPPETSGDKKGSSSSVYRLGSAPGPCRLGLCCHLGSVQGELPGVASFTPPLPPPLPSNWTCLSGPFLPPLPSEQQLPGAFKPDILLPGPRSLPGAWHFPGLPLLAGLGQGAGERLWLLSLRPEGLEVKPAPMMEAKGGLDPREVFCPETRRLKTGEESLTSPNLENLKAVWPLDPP
Summary of the method: as §1

[3] = target: T3, ETS2 (Homo sapiens, UniProt P15036 1-469)
T3 sequence: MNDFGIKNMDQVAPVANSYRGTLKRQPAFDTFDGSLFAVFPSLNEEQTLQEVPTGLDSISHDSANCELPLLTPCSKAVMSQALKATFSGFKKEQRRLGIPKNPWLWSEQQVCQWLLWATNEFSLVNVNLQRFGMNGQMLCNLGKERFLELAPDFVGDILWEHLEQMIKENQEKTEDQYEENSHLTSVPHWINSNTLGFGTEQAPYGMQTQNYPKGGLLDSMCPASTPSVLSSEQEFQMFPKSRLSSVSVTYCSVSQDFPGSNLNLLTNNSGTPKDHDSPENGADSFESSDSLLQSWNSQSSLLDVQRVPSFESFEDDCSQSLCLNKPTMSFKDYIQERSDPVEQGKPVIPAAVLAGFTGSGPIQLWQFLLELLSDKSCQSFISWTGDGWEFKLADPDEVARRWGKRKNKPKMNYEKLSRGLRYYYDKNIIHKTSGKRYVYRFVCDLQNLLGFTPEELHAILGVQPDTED
Summary of the method: as §1

[4] = target: T4, SPDEF (Homo sapiens, UniProt O95238 1-335)
T4 sequence: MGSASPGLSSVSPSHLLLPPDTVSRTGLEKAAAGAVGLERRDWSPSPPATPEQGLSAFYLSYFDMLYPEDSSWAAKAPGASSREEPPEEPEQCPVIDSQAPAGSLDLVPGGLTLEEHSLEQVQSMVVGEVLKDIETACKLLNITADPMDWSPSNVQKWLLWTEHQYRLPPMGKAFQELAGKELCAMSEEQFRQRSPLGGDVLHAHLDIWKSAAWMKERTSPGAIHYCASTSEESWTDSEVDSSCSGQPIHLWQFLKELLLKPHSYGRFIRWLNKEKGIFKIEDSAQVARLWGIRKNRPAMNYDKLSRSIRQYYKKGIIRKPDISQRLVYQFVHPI
Summary of the method: as §1

[5] = target: T5, ETV7 (Homo sapiens, UniProt Q9Y603 1-341)
T5 sequence: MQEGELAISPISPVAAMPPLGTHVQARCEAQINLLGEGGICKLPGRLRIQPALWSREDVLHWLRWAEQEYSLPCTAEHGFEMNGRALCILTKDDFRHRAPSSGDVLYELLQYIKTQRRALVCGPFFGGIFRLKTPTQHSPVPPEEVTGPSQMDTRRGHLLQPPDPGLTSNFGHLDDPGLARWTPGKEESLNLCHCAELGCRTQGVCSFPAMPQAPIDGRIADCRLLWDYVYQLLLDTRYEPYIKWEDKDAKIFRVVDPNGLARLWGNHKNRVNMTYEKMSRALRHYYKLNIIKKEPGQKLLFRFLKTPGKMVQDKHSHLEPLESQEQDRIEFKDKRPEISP
Summary of the method: as §1

[6] = target: T6, ELF5 (Homo sapiens, UniProt Q9UKW6-2 1-255)
T6 sequence: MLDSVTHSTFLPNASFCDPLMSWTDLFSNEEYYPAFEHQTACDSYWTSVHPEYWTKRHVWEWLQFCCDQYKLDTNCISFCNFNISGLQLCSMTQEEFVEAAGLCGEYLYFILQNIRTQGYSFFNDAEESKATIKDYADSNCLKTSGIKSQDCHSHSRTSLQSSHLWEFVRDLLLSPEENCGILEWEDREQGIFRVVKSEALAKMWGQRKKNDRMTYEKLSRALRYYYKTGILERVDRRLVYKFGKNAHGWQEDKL
Summary of the method: as §1

[7] = target: T7, ETV3 (Homo sapiens, UniProt P41162-2 1-143)
T7 sequence: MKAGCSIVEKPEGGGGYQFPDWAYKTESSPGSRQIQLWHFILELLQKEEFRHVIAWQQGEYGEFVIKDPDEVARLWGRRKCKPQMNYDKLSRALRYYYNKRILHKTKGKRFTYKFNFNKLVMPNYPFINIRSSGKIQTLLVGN
Summary of the method: as §1

[8] = target: ETV6 (Homo sapiens, UniProt P41212 1-452)
Summary of the method: as §1

ETV6, sequence (P41212 whole entry): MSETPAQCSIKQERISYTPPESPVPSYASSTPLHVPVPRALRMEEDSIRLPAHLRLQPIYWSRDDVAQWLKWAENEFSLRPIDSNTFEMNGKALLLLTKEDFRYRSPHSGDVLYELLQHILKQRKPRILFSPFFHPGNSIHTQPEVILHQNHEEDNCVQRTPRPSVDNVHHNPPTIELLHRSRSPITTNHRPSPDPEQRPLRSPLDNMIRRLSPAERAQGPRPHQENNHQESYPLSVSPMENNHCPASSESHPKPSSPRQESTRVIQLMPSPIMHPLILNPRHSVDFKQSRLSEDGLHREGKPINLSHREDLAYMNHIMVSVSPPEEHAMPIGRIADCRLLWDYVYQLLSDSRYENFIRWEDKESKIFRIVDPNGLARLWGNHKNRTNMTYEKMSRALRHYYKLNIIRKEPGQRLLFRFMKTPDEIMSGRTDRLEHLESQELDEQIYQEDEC

Sequence | binding signal [1] | binding signal [2] | binding signal [3] | binding signal [4] | binding signal [5] | binding signal [6] | binding signal [7] | binding signal [8]
GACTTC | 2.25 fold enrichment (6-mer frequency, TF over GST control) | 2.41 fold enrichment (6-mer frequency, TF over GST control) | 2.58 fold enrichment (6-mer frequency, TF over GST control) | 2.13 fold enrichment (6-mer frequency, TF over GST control) | 2.2 fold enrichment (6-mer frequency, TF over GST control) | 2.99 fold enrichment (6-mer frequency, TF over GST control) | 2.6 fold enrichment (6-mer frequency, TF over GST control) | 2.64 fold enrichment (6-mer frequency, TF over GST control)
AAACAA | 1.25 fold enrichment (6-mer frequency, TF over GST control) | 1.32 fold enrichment (6-mer frequency, TF over GST control) | 1.32 fold enrichment (6-mer frequency, TF over GST control) | 1.27 fold enrichment (6-mer frequency, TF over GST control) | 1.28 fold enrichment (6-mer frequency, TF over GST control) | 1.28 fold enrichment (6-mer frequency, TF over GST control) | 1.3 fold enrichment (6-mer frequency, TF over GST control) | 1.31 fold enrichment (6-mer frequency, TF over GST control)
ATAACC | 1.08 fold enrichment (6-mer frequency, TF over GST control) | 1.18 fold enrichment (6-mer frequency, TF over GST control) | 1.21 fold enrichment (6-mer frequency, TF over GST control) | 1.22 fold enrichment (6-mer frequency, TF over GST control) | 1.25 fold enrichment (6-mer frequency, TF over GST control) | 1.16 fold enrichment (6-mer frequency, TF over GST control) | 1.15 fold enrichment (6-mer frequency, TF over GST control) | 1.17 fold enrichment (6-mer frequency, TF over GST control)
TCACGC | 1.26 fold enrichment (6-mer frequency, TF over GST control) | 1.2 fold enrichment (6-mer frequency, TF over GST control) | 1.11 fold enrichment (6-mer frequency, TF over GST control) | 1.12 fold enrichment (6-mer frequency, TF over GST control) | 1.16 fold enrichment (6-mer frequency, TF over GST control) | 1.15 fold enrichment (6-mer frequency, TF over GST control) | 1.07 fold enrichment (6-mer frequency, TF over GST control) | 1.15 fold enrichment (6-mer frequency, TF over GST control)
CTATGG | 1.11 fold enrichment (6-mer frequency, TF over GST control) | 1.16 fold enrichment (6-mer frequency, TF over GST control) | 1.16 fold enrichment (6-mer frequency, TF over GST control) | 1.29 fold enrichment (6-mer frequency, TF over GST control) | 1.39 fold enrichment (6-mer frequency, TF over GST control) | 1.09 fold enrichment (6-mer frequency, TF over GST control) | 1.29 fold enrichment (6-mer frequency, TF over GST control) | 1.09 fold enrichment (6-mer frequency, TF over GST control)
CTGGTT | 1.2 fold enrichment (6-mer frequency, TF over GST control) | 1.35 fold enrichment (6-mer frequency, TF over GST control) | 1.29 fold enrichment (6-mer frequency, TF over GST control) | 1.39 fold enrichment (6-mer frequency, TF over GST control) | 1.28 fold enrichment (6-mer frequency, TF over GST control) | 1.38 fold enrichment (6-mer frequency, TF over GST control) | 1.45 fold enrichment (6-mer frequency, TF over GST control) | 1.32 fold enrichment (6-mer frequency, TF over GST control)
ACATGC | 1.37 fold enrichment (6-mer frequency, TF over GST control) | 1.26 fold enrichment (6-mer frequency, TF over GST control) | 1.25 fold enrichment (6-mer frequency, TF over GST control) | 1.24 fold enrichment (6-mer frequency, TF over GST control) | 1.23 fold enrichment (6-mer frequency, TF over GST control) | 1.23 fold enrichment (6-mer frequency, TF over GST control) | 1.22 fold enrichment (6-mer frequency, TF over GST control) | 1.45 fold enrichment (6-mer frequency, TF over GST control)
GATATA | 1.15 fold enrichment (6-mer frequency, TF over GST control) | 1.18 fold enrichment (6-mer frequency, TF over GST control) | 1.16 fold enrichment (6-mer frequency, TF over GST control) | 1.32 fold enrichment (6-mer frequency, TF over GST control) | 1.1 fold enrichment (6-mer frequency, TF over GST control) | 1.13 fold enrichment (6-mer frequency, TF over GST control) | 1.09 fold enrichment (6-mer frequency, TF over GST control) | 1.12 fold enrichment (6-mer frequency, TF over GST control)
AACGAT | 1.29 fold enrichment (6-mer frequency, TF over GST control) | 1.19 fold enrichment (6-mer frequency, TF over GST control) | 1.22 fold enrichment (6-mer frequency, TF over GST control) | 1.14 fold enrichment (6-mer frequency, TF over GST control) | 1.17 fold enrichment (6-mer frequency, TF over GST control) | 1.19 fold enrichment (6-mer frequency, TF over GST control) | 1.24 fold enrichment (6-mer frequency, TF over GST control) | 1.25 fold enrichment (6-mer frequency, TF over GST control)
